An excerpt weighted towards active compounds, which were near 1.5% of everything screened.
iPSC survival up – enhancers of single-cell hiPSC survival, primary screen, ATPlite luminescence | survival enhancement, % at 20 µM | 360,000 compounds, 0.044% hits | AID 602274, 2012 | 100% = ROCK inhibitor wells, 0% = DMSO; in the data active = survival enhancement above about 18%;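 also: cells exposed to compounds for 16 hours before the ATP read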
TMEM16A act – TMEM16A chloride channel activators or potentiators, primary screen, cell-based, HTS; Anoctamin-1 (Mus musculus), Q8BHY3; HEK293 TMEM16A/YFP-H148Q/I152L, iodide quench fluorescence; active compounds read low; B-score at 10 µM; 340,000 compounds, 0.3% hits;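 active = fluorescence-ratio B-score plate-corrected deviation score at least 3 library SD below zero, with starting fluorescence score within 5 deviations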;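 also: channel opened by trigger with iodide after compound preincubation; score built on the fluorescence ratio of max minus min over baseline; more negative score means more quench and so TMEM16A activation or potentiation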
ABCB6 inh MLPCN – ABCB6 transporter inhibitors, primary screen, K562-ABCB6 cells, flow cytometry, MLPCN library | AID 602162, 2011 | K562-ABCB6 porphyrin accumulation, 1 h; active compounds read low | fluorescence ratio to DMSO, % at 10 µM | 360,000 compounds, 0.19% hits;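 active = fluorescence ratio to DMSO below 75%, the collection mean minus 3 SD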;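 also: signal is porphyrin accumulated inside mitochondria; 100% equals median channel fluorescence of DMSO control wells; lower ratio means ABCB6 inhibition with less porphyrin fluorescence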
Target sequence (Q9NP58 whole entry, looked up): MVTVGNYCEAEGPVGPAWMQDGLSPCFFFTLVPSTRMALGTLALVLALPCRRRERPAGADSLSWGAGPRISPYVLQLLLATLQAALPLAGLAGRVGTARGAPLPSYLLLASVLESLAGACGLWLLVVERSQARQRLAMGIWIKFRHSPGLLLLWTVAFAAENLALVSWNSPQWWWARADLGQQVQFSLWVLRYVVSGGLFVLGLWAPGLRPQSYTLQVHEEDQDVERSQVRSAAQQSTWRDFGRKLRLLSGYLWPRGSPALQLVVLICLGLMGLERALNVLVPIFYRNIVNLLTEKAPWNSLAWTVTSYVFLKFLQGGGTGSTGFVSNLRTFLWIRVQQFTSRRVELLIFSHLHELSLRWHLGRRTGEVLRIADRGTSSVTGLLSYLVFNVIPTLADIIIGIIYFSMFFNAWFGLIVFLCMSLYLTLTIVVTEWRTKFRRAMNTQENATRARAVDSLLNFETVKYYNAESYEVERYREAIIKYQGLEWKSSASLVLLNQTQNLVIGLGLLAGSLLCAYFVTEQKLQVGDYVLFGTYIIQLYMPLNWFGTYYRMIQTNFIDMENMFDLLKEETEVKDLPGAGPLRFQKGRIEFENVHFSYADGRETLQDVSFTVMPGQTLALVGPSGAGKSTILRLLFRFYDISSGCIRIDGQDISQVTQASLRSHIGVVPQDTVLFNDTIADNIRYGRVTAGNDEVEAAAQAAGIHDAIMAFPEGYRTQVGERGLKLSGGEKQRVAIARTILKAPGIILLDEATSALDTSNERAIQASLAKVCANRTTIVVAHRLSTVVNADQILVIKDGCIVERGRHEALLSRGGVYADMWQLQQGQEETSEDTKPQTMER
TMEM16A inh – TMEM16A chloride channel inhibitors, primary screen, cell-based, HTS. Anoctamin-1 (Mus musculus), Q8BHY3. HEK293 TMEM16A/YFP iodide influx fluorescence, ionomycin. normalized B-score (activity score, 25-100; higher = stronger inhibition) at 10 µM. 310,000 compounds, 1.2% hits. AID 588511, 2011;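 active = ratio plate-corrected score three or more library SD toward inhibition, starting fluorescence score within five deviations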;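 also: score derived from kinetic fluorescence span divided by baseline fluorescence per well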
DAGLB inhibitor – DAGLB lipase inhibitors, primary screen, biochemical, fluorescence, HTS; Diacylglycerol lipase-beta (Homo sapiens), Q8NCG7; 340,000 compounds, 0.059% hits; HEK293T DAGLB membrane lysate, EnzChek fluorogenic substrate; inhibition, % at 5.17 µM; AID 504411, 2011; in the data active = inhibition above about 34%;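 also: 0% = enzyme with vehicle and 100% = wells lacking enzyme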
* hit, by the source's call; i = inactive; / = not tested or not shown.

SMILES	iPSC survival up	TMEM16A act	ABCB6 inh MLPCN	TMEM16A inh	DAGLB inhibitor
Cc1ccccc1-n1c(SCc2c(C)noc2C)nnc1-c1cccnc1	4	-5.2*	104	i	-4
CCCCc1cc(O)c(CCCC)c(O)c1	4	i	98	100*	-7
O=C(O)C1=CC[C@@H](c2ccc(Cl)cc2)N(S(=O)(=O)c2ccc(Cl)cc2)[C@H]1c1cccc(Cl)c1	-2	i	94	100*	0
O=C(O)/C=C/C(=O)Nc1ccc2nccnc2c1	0	i	101	25*	-2
COc1ccc(-c2c[n+]3c(n2-c2ccccc2)SCC3)cc1	-1	i	95	i	1
Cc1cccc(NC(=S)NNC(=O)c2cccc([N+](=O)[O-])c2)c1	0	i	100	25*	7
Cc1ccc(NC(=O)C2CCN(S(=O)(=O)c3ccc4c(c3)NC(=O)C(C)S4)CC2)cc1C (stereo unspecified)	-1	i	102	i	-1
CCCc1ccc(C(C)NC(=S)NC2CCCCC2)cc1 (stereo unspecified)	0	i	101	100*	-6
CCOc1ccc2nc3cc(NCc4ccc(OC)cc4)ccc3c(N)c2c1	-1	-6.9*	243	i	-7
C=CCSc1nsc(NC(=O)Nc2ccc(F)cc2)n1	0	i	90	100*	1
CC(=O)N(CCC(c1ccccc1)c1ccco1)Cc1cccs1 (stereo unspecified)	-1	i	99	i	-1
COc1ccc(CN(C(=S)Nc2ccccc2)C2CC(=O)N(c3ccc(F)cc3)C2=O)cc1 (stereo unspecified)	8	i	97	i	-5
S=C(NNc1ccnc2cc(Cl)ccc12)Nc1ccccc1Cl	-1	i	111	25*	2
O=C(Cn1c2ccccc2c2nc3n(c(=O)c21)CCS3)Nc1ccccc1	0	-32*	96	i	1
OCCNc1ncnc2c1ncn2[C@H]1CN(C2CCCC2)C[C@@H](CO)O1	1	/	95	/	/
OCCNc1ncnc2c1ncn2[C@H]1CN(Cc2ccncc2)C[C@@H](CO)O1	8	/	102	/	/
Cc1ccc(S(=O)(=O)N2[C@@H](c3cccc(Cl)c3)C(C(=O)OC(C)(C)C)=CC[C@H]2c2cccc(Cl)c2)cc1	-1	/	103	/	/
Cc1cccc(C(O)c2ncc(-c3ccccc3Cl)[nH]2)c1C (stereo unspecified)	-2	/	101	/	/
Cc1nn(C)c(C(=O)NC(=S)Nc2ccccc2Br)c1Cl	-1	-6.7*	96	i	-13
Cc1ccc(N2C(=O)CS/C2=C(\C(Cl)=C(Cl)Cl)[N+](=O)[O-])cc1	-1	i	119	i	11
CCc1nc2c(OCc3ccc(C(F)(F)F)cc3)cccn2c1N(C)C(=O)C1CC1	0	/	98	/	/
Cc1cc(C(=O)CSc2nnnn2-c2ccc(O)cc2)c(C)n1Cc1ccc2c(c1)OCO2	1	i	92	i	2
Cn1ccc2c(-c3ccc(C(F)(F)F)cc3)cc3c(c21)C1CCC3C1 (stereo unspecified)	1	/	89	/	/
O=C(Cc1ccc(Cl)cc1Cl)Nc1ccncc1Cl	0	i	94	25*	-4
O=C(CSc1c2c(nc3ccccc13)CCCC2)NCc1ccco1	-2	i	97	i	0
SMILES	iPSC survival up	TMEM16A act	ABCB6 inh MLPCN	TMEM16A inh	DAGLB inhibitor
COCCn1c(N2CCN(c3ccc(OC)cc3)CC2)nc2c1c(=O)[nH]c(=O)n2C	0	i	94	i	3
O=C(c1cccc(NS(=O)(=O)c2cccc(F)c2)c1)N1CCCC1	1	i	103	/	-1
COc1ccc(N2CCN(S(=O)(=O)c3c(C)[nH]c(C)c3C(=O)N3CCCCC3)CC2)cc1	0	i	99	i	1
COCCCn1c(C)nnc1SCC(=O)Nc1cccc(C)c1	0	i	97	i	0
CN(C(=O)c1ccc(C#N)cc1)c1nnc(-c2cnccn2)s1	0	-5.2*	95	i	1
COc1ccc(-c2noc(CCC(=O)N3CCN(c4cccc(C(F)(F)F)c4)CC3)n2)cc1	0	i	92	100*	0
COc1cccc(/C=N/NC(=O)CSc2nnc(C)n2-c2ccccc2)c1O	-4	i	98	i	6
C#CCOCCOCCOCCNc1nc(N2CCN(C(=O)CCCCCCCCCCNC(=O)[C@H](CCCCN)n3cc(C[C@@H](C)CC)nn3)CC2)nc(N2CCN(C(=O)CCCCCCCCCCNC(=O)[C@H](CCCN=C(N)N)n3cc(C[C@@H](C)CC)nn3)CC2)n1	-5	-23*	102	100*	1
CC(C)(C)C(=O)NC(=S)NNC(=O)c1ccc(-c2ccccc2)cc1	-1	-10*	98	100*	3
O=C1NC[C@@H](CCCCN2CCN(CCC3CCCCC3)C(=O)C2=O)N(CC2CCCCC2)C1=O	0	/	100	/	/
CC(OC(=O)c1snc(C(=O)NC2CCCCC2)c1N)C(=O)NC(C)(C)C (stereo unspecified)	0	i	90	i	-1
C=CC[C@H](CC(=O)NCCO)C(=O)NC[C@@H](OC(=O)[C@@H](CC=C)CC(=O)OC(C)(C)C)c1ccccc1	-2	-18*	98	/	-3
O=C(CSc1ccc(Cl)cc1)N1CCC(c2nc3ccccc3s2)CC1	1	i	97	100*	-5
CC(=O)Nc1ccc(C(=O)N2CCCCC2c2cc(C(=O)NCc3cccnc3)no2)cc1 (stereo unspecified)	1	/	100	/	/
O=C(Nc1ccc(Br)c(C(F)(F)F)c1)c1ccccc1	1	i	98	i	-6
O=[N+]([O-])c1cc(/C=N/OCc2c(Cl)cccc2Cl)ccc1N1CCOCC1	1	i	54*	i	9
COc1ccccc1CNC(=O)COc1cc(O)c2c(c1)OC(C)(C)CC2=O	-1	/	96	/	/
COc1ccc(-c2sc3ccccc3c2C#CCO)cc1	-2	i	88	25*	-2
O=C(NCCS(=O)(=O)NCc1ccccc1Cl)c1ccccc1	1	i	96	i	0
O=C(NCc1ccc(Cl)cc1)N1CCN(Cc2ccccc2)CC1	0	i	100	i	0
CC(C)[C@H](NC(=O)N1c2ccccc2NC(=O)[C@@H]1C(C)C)C(=O)N[C@H](Cc1ccccc1)C(=O)O	3	i	93	i	1
CNc1ccccc1C(C)(C)c1cc(-c2cc(C)cc(C)c2)no1	0	i	96	i	-11
COc1cccc(NC(=O)c2ccccc2F)c1	-3	i	107	i	1
